Laboratory results reported in PubChem BioAssay (NCI).
Several values for one entry are separate records, joined by “and”; a condition that tells them apart may be missing. Equal values may be shown once. The panel holds about 83,000 compounds, 20% with a hit somewhere; the sample as a whole holds those more often.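 Plates (96-well) were seeded with cells, treated with compound at one concentration, and incubated for 48 hours before percent growth was determined.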 Activity calls are given as the source filed them. How the source made its calls: active means growth percent below 10; inactive means the rest.

What was measured:
Assay in all cases: NCI-60 one-dose screen, 48 h (100 = growth as untreated, 0 = no growth, -100 = all killed)
Conditions in all cases: 10 µM unless noted
SR leukemia = test system: SR leukemia
RPMI-8226 leukemia = test system: RPMI-8226 leukemia
OVCAR-8 ovarian = test system: OVCAR-8 ovarian
OVCAR-5 ovarian = test system: OVCAR-5 ovarian
OVCAR-4 ovarian = test system: OVCAR-4 ovarian
SK-OV-3 ovarian = test system: SK-OV-3 ovarian
IGROV1 ovarian = test system: IGROV1 ovarian
OVCAR-3 ovarian = test system: OVCAR-3 ovarian
HS 578T breast = test system: HS 578T breast
NCI/ADR-RES ovarian = test system: NCI/ADR-RES ovarian

Measured: growth

FC(F)(F)c1cc2c(Cl)ncnc2n1CCN1CCCCC1
inactive: RPMI-8226 leukemia 102% | OVCAR-8 ovarian 14.8% | OVCAR-5 ovarian 95% | OVCAR-4 ovarian 13.5% | SK-OV-3 ovarian 97.2% | HS 578T breast 56.3% | NCI/ADR-RES ovarian 79%
active: SR leukemia -50.9% | IGROV1 ovarian -84.8% | OVCAR-3 ovarian -21.7%

O=C1/C(=C/c2cccc3c2OCO3)Cc2c(F)cc(Br)cc21
inactive: SR leukemia 104% | RPMI-8226 leukemia 106% | OVCAR-8 ovarian 113% | OVCAR-5 ovarian 109% | OVCAR-4 ovarian 105% | SK-OV-3 ovarian 113% | IGROV1 ovarian 110% | OVCAR-3 ovarian 98.6% | HS 578T breast 115% | NCI/ADR-RES ovarian 108%

CN1CCN(c2ccc3c4c(cccc24)C(=O)N(c2cccc(-c4nn(-c5ccccc5)cc4-c4nc5ccccc5s4)c2)C3=O)CC1
inactive: RPMI-8226 leukemia 43.1% | OVCAR-8 ovarian 94.6% | OVCAR-5 ovarian 122% | OVCAR-4 ovarian 103% | SK-OV-3 ovarian 135% | IGROV1 ovarian 93.8% | OVCAR-3 ovarian 118% | HS 578T breast 91.7% | NCI/ADR-RES ovarian 95.2%
active: SR leukemia -25%

NS(=O)(=O)c1ccc(Nc2nc(SCC(=O)c3ccc(F)cc3)nc3ccccc23)cc1
inactive: SR leukemia 19.6% | RPMI-8226 leukemia 30.6% | OVCAR-8 ovarian 52.9% | OVCAR-5 ovarian 78.1% | OVCAR-4 ovarian 37.3% | SK-OV-3 ovarian 67.3% | IGROV1 ovarian 46.4% | OVCAR-3 ovarian 47.1% | HS 578T breast 53.1% | NCI/ADR-RES ovarian 28.7%

COc1ccc(/C=C/c2nc3ccccc3c(=O)n2CC(=O)Nc2ccccc2)cc1
inactive: SR leukemia 54.7% | RPMI-8226 leukemia 81.8% | OVCAR-8 ovarian 43.6% | OVCAR-5 ovarian 60.6% | SK-OV-3 ovarian 44.9% | IGROV1 ovarian 49.9% | OVCAR-3 ovarian 49.3% | NCI/ADR-RES ovarian 36.8%
active: OVCAR-4 ovarian 0.985% | HS 578T breast 9.93%

COc1cc(C=O)ccc1Oc1nc(Nc2ccc(F)cc2)nc(N(C)C)n1
inactive: RPMI-8226 leukemia 60% and 67% | OVCAR-8 ovarian 85.3% and 56.7% | OVCAR-5 ovarian 100% and 105% | OVCAR-4 ovarian 56.4% and 47.8% | SK-OV-3 ovarian 87.6% and 122% | IGROV1 ovarian 96.7% and 49.3% | OVCAR-3 ovarian 62.1% and 78.7% | HS 578T breast 85.5% and 41.5% | NCI/ADR-RES ovarian 81.7% and 54.3%
70.9% (inactive) and 6.2% (active): SR leukemia

COc1ccc(C(=O)NNC(=O)CSc2nc3sc4c(c3c(=O)n2-c2ccc(Cl)cc2)CCCC4)cc1
inactive: SR leukemia 48.2% | RPMI-8226 leukemia 79% | OVCAR-8 ovarian 24.3% | OVCAR-5 ovarian 78.9% | OVCAR-4 ovarian 78.6% | SK-OV-3 ovarian 70.4% | IGROV1 ovarian 89.2% | OVCAR-3 ovarian 106% | HS 578T breast 60.4% | NCI/ADR-RES ovarian 56.9%

COC(=O)c1cc(C(=O)C(Br)Br)n2c1ccc1c3ccccc3ccc12
inactive: SR leukemia 13.6% | RPMI-8226 leukemia 54.6% | OVCAR-8 ovarian 38.6% | OVCAR-5 ovarian 64.4% | OVCAR-4 ovarian 48.8% | SK-OV-3 ovarian 75.4% | IGROV1 ovarian 32.1% | OVCAR-3 ovarian 77% | HS 578T breast 44.3% | NCI/ADR-RES ovarian 70.3%

N#Cc1c(-c2ccc(F)cc2)nc(SCc2ccccc2)nc1N1CCNCC1
active: SR leukemia -10.3% | RPMI-8226 leukemia -58% | OVCAR-8 ovarian -77.5% | OVCAR-5 ovarian -96.3% | OVCAR-4 ovarian -75% | SK-OV-3 ovarian -67.9% | IGROV1 ovarian -95.6% | OVCAR-3 ovarian -61.3% | HS 578T breast -45.6% | NCI/ADR-RES ovarian -51.1%

CCOc1ccccc1NC(=O)N/C(N)=N/c1nc2ccccc2s1
active: SR leukemia 5.36% | RPMI-8226 leukemia 0.173% | OVCAR-8 ovarian -15.2% | SK-OV-3 ovarian 9.18% | OVCAR-3 ovarian -10.7% | NCI/ADR-RES ovarian -14.1%
inactive: OVCAR-5 ovarian 16.9% | OVCAR-4 ovarian 33.9% | IGROV1 ovarian 22.7% | HS 578T breast 60.8%

Cn1cc(-c2cc(N)n3nc(-c4c[nH]c5ccccc45)cc3n2)c2cc(Cl)ccc21
inactive: SR leukemia 20%
active: RPMI-8226 leukemia -7.08% | OVCAR-8 ovarian -63.7% | OVCAR-5 ovarian -65.9% | OVCAR-4 ovarian -29.3% | SK-OV-3 ovarian -61.4% | IGROV1 ovarian -65.5% | OVCAR-3 ovarian -52.5% | HS 578T breast -21.2% | NCI/ADR-RES ovarian -12.8%

COc1cc(/C=N/NC(=O)c2ccc(OCc3nc4ccc(C)cc4[nH]3)cc2)cc(OC)c1OC
active: SR leukemia 0.64% | RPMI-8226 leukemia 7.31% | OVCAR-8 ovarian -30.8%
inactive: OVCAR-5 ovarian 88% | OVCAR-4 ovarian 71.9% | SK-OV-3 ovarian 106% | IGROV1 ovarian 50.5% | OVCAR-3 ovarian 29.5% | HS 578T breast 63.1% | NCI/ADR-RES ovarian 91.6%

COc1ccc(SC2c3cc(OC)ccc3Oc3nc(N)c(C#N)c(N)c32)cc1 (stereo not given)
inactive: SR leukemia 29.5% | RPMI-8226 leukemia 56.3% | OVCAR-8 ovarian 87% | OVCAR-5 ovarian 123% | OVCAR-4 ovarian 105% | SK-OV-3 ovarian 113% | IGROV1 ovarian 21.9% | OVCAR-3 ovarian 98.4% | HS 578T breast 81% | NCI/ADR-RES ovarian 91.1%

Cc1cccc(-c2ccccc2Oc2ccc3nnc(Cl)n3n2)c1
inactive: SR leukemia 86.9% | RPMI-8226 leukemia 107% | OVCAR-8 ovarian 104% | OVCAR-5 ovarian 104% | OVCAR-4 ovarian 104% | SK-OV-3 ovarian 124% | IGROV1 ovarian 103% | OVCAR-3 ovarian 112% | HS 578T breast 102% | NCI/ADR-RES ovarian 102%

CCOC(=O)c1ccc(NC(=S)NC(=O)c2cccc(NC(=O)c3ccc(C)cc3)c2)cc1
inactive: SR leukemia 54.5% | RPMI-8226 leukemia 62.4% | OVCAR-8 ovarian 28.9% | OVCAR-5 ovarian 77.3% | OVCAR-4 ovarian 27.8% | SK-OV-3 ovarian 73.5% | IGROV1 ovarian 73.6% | OVCAR-3 ovarian 61.4% | HS 578T breast 53.4% | NCI/ADR-RES ovarian 65.9%

COc1ccc(CCC2NCCc3c(Br)c4c(c(OC)c32)OCO4)cc1 (stereo not given)
active: SR leukemia -6.62% | IGROV1 ovarian 1.92% | OVCAR-3 ovarian 1.09% | HS 578T breast 8.95% | NCI/ADR-RES ovarian -13.9%
inactive: RPMI-8226 leukemia 11% | OVCAR-8 ovarian 27.9% | OVCAR-5 ovarian 11.6% | OVCAR-4 ovarian 42.4% | SK-OV-3 ovarian 28.8%

COc1ccc(/C=C/C(=O)c2ccc(S(=O)(=O)NCCNc3nc(N(C)C)nc(N4CCOCC4)n3)cc2)cc1
inactive: SR leukemia 13.8% | RPMI-8226 leukemia 14% | OVCAR-8 ovarian 98.5% | OVCAR-5 ovarian 95.4% | OVCAR-4 ovarian 94.1% | SK-OV-3 ovarian 101% | IGROV1 ovarian 98.5% | OVCAR-3 ovarian 100% | HS 578T breast 104% | NCI/ADR-RES ovarian 89.7%

Clc1ccc(-c2nc3ccc(-c4nnc(SCc5ccccc5)o4)cc3[nH]2)cc1
inactive: SR leukemia 23.3% | RPMI-8226 leukemia 27.7% | OVCAR-5 ovarian 32.4% | SK-OV-3 ovarian 83.1% | IGROV1 ovarian 27.1% | HS 578T breast 48.7%
active: OVCAR-8 ovarian 8.94% | OVCAR-4 ovarian 3.57% | OVCAR-3 ovarian -1.55% | NCI/ADR-RES ovarian -9.86%

c1n[nH]cc1-c1nc2ccc3cn[nH]c3c2c2c1CCCC2
inactive: SR leukemia 74.5% | RPMI-8226 leukemia 85.3% | OVCAR-8 ovarian 89.2% | OVCAR-5 ovarian 89.9% | OVCAR-4 ovarian 96.1% | SK-OV-3 ovarian 96.8% | IGROV1 ovarian 66.5% | OVCAR-3 ovarian 109% | HS 578T breast 53% | NCI/ADR-RES ovarian 88.7%

COc1ccc2c(c1)N=c1c-2cc2c(O)[nH]c(=S)n2c1=O
inactive: SR leukemia 21.7% | RPMI-8226 leukemia 62.6% | OVCAR-8 ovarian 53.2% | OVCAR-5 ovarian 53.5% | OVCAR-4 ovarian 86.9% | SK-OV-3 ovarian 53.3% | IGROV1 ovarian 50% | OVCAR-3 ovarian 33.8% | HS 578T breast 21.5% | NCI/ADR-RES ovarian 26.7%

COc1cccc(/C=C/c2nc3ccccc3c(=O)n2CC(=O)Nc2ccccc2)c1
active: OVCAR-4 ovarian -1.67% | HS 578T breast 3.02%
inactive: SR leukemia 90% | RPMI-8226 leukemia 71.3% | OVCAR-8 ovarian 21.9% | OVCAR-5 ovarian 65.9% | SK-OV-3 ovarian 54.2% | IGROV1 ovarian 61% | OVCAR-3 ovarian 74.6% | NCI/ADR-RES ovarian 33%

COc1ccc(/C=C/c2nc3ccccc3n3c(-c4cccc([N+](=O)[O-])c4)nnc23)cc1
inactive: SK-OV-3 ovarian 25.6% | HS 578T breast 12%
active: SR leukemia -33.3% | RPMI-8226 leukemia -18.3% | OVCAR-8 ovarian -43.6% | OVCAR-5 ovarian -59.9% | OVCAR-4 ovarian -14.6% | IGROV1 ovarian -69% | OVCAR-3 ovarian -77.4% | NCI/ADR-RES ovarian -27%

CCOc1ccccc1[C@H]1C(C(=O)c2ccc(Cl)cc2)C2(N[C@@H]1c1ccccc1)C(=O)Nc1ccc(Cl)cc12 (stereo not given in full)
inactive: RPMI-8226 leukemia 21.1% | OVCAR-8 ovarian 45% | OVCAR-5 ovarian 46.2% | OVCAR-4 ovarian 22.5% | SK-OV-3 ovarian 42.8% | IGROV1 ovarian 22.2% | OVCAR-3 ovarian 27% | HS 578T breast 49% | NCI/ADR-RES ovarian 12.6%
active: SR leukemia -28.3%

CCOC(=O)/C(F)=C/C1CC1C1CCN(C(=O)OC(C)(C)C)CC1 (stereo not given)
inactive: SR leukemia 89.6% | RPMI-8226 leukemia 102% | OVCAR-8 ovarian 103% | OVCAR-5 ovarian 111% | OVCAR-4 ovarian 94.8% | SK-OV-3 ovarian 110% | IGROV1 ovarian 106% | OVCAR-3 ovarian 111% | HS 578T breast 110% | NCI/ADR-RES ovarian 100%

O=C(Nc1nc2ccccc2s1)Nc1ccccc1Cl
inactive: SR leukemia 111% | RPMI-8226 leukemia 91.9% | OVCAR-8 ovarian 48.5% | OVCAR-5 ovarian 89.6% | OVCAR-4 ovarian 34.2% | SK-OV-3 ovarian 49.2% | IGROV1 ovarian 79.4% | OVCAR-3 ovarian 111% | HS 578T breast 22.7% | NCI/ADR-RES ovarian 76%
